Screens deposited in PubChem by National Center for Advancing Translational Sciences (NCATS).
A selection: hits, their analogues and other compounds. The true share with any hit is near 19%.
DT40 TDP1 no CPT = qHTS for Inhibitors of human tyrosyl-DNA phosphodiesterase 1 (TDP1): qHTS in cells in absence of CPT; DT40 Tdp1-/- hTDP1 cells, no CPT, ATP luminescence, 48 h; Potency, µM (series often up to 46.2 µM), for the others: at the highest dose activity change, negative = growth inhibition, most hits filed as inhibitors; actives 15% (n = 420,000); also: potency is read from the fitted curve at half-maximal effect; nearly all actives have a fitted effect of over 55% in size
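Cells were dispensed at 400 per well, compounds added by pin tool, plates incubated ≥48 hr at 37 °C, then CellTiter-Glo added for 30 min at room temperature before luminescence reading. Line: DT40 Tdp1-/- complemented with hTDP1; camptothecin omitted.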
HT1080 IDH1KD tx = HT-1080 IDH1 knockdown cell toxicity (counter line). HT-1080 IDH1 knockdown viability, ATP luminescence, 48 h. Potency, µM (titrated, usually from 46.1 µM), for the others: at the highest dose activity, negative = toxicity, usual class: cytotoxic. actives 2% (n = 360,000). AID 686971;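 also: potency is read from the fitted curve at half-maximal effect; 0% = DMSO wells and -100% = cell-free medium wells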
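IDH1KD HT-1080 cells, 750/well, RPMI + 5% FBS; compound pinned after 2 h settling; 48 h, 37 °C; CellTiter-Glo luminescence; % activity normalised to DMSO and no-cell wells; curves fitted, classed by r2 and efficacy.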
DT40 TDP1 CPT = growth inhibition of DT40 Tdp1-/-;hTDP1 cells with camptothecin (screen for TDP1 inhibitors). chicken DT40 Tdp1-/-;hTDP1 cells + 20 nM CPT, ATP luminescence, 48 h. Potency, µM (doses to about 46.2 µM), for the others: at the top dose activity change, negative = growth inhibition, most hits filed as inhibitors. actives 12% (n = 420,000). AID 686979; also: potency is read from the fitted curve at half-maximal effect; nearly all actives have a fitted effect of over 55% in size
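Chicken DT40 Tdp1-/- cells stably complemented with human TDP1 were seeded at 400 cells/well in medium containing 20 nM camptothecin, exposed to pin-transferred compounds, and grown at 37 °C for at least 48 hr. Viability was read as ATP luminescence.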
IL1B secr inh = inflammasome signaling inhibition, IL-1 beta readout | actives 4.7% (n = 360,000) | activity change, % at 57.5 µM | THP-1 LPS/ATP IL-1B secretion, AlphaLISA, 16 h; stronger effect = lower value; in the data active = activity change below about -50%; inconclusive = mostly about -30% to -49%
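THP-1 cells pretreated 1 hr with compounds (up to 57.5 uM final), then stimulated with LPS (250 ng/mL final) plus ATP (1.25 mM final); secreted IL-1B measured by AlphaLISA after 16 hr, decreased signal indicating inhibition.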
HT1080NT lethal = kills 2HG-producing HT-1080-NT fibrosarcoma cells; HT-1080-NT fibrosarcoma viability, CellTiter-Glo ATP luminescence, 48 h; Potency, µM (series often up to 46.1 µM), for the others: at the highest dose activity, negative = less viability, most hits filed as cytotoxic; actives 1.6% (n = 360,000); AID 686970;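 also: NT is the 2HG producing partner of a matched IDH1 knockdown line; potency is read from the fitted curve at half-maximal effect; 0% = DMSO-treated cells and -100% = media-only wells without cells; nearly all actives have a fitted effect of over 55% in size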
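Toxicity toward the 2HG-producing NT line was scored as %Activity, normalised to DMSO and no-cell wells, from CellTiter-Glo luminescence after 48 hours' treatment.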
* hit, by the source's call; [ ] = another dose, or the depositor's remark. Unless noted, calls follow the shape of the dose curve; as a rule, active = well fitted curve in the direction sought with a large enough effect; inconclusive = small, poorly fitted or top-dose-only effect, or another doubt; inactive = no such curve, though single readings can be large; an effect the other way counts as inactive or inconclusive. Unless noted, % is scaled to controls: 0 for no effect and ±100 for the full control effect.

How did N#C/C(=N\Nc1cccc([N+](=O)[O-])c1)C(=O)c1ccc(Br)cc1 do in these assays?
DT40 TDP1 no CPT: 6.51µM*; HT1080 IDH1KD tx: 2.59µM*; DT40 TDP1 CPT: 5.8µM*; IL1B secr inh: -64.0*; HT1080NT lethal: 5.8µM*

Results for CCN1C(=O)C(=O)c2cc(C)ccc21 ?
DT40 TDP1 no CPT: 5.8µM*; HT1080 IDH1KD tx: -1.1%; DT40 TDP1 CPT: 4.61µM*; IL1B secr inh: 73.9; HT1080NT lethal: -4.4%

What do the screens show for `CN(C(=O)Nc1ccc(Cl)cc1Cl)[C@H]1c2cc(Br)ccc2OC[C@H]1CO`?
DT40 TDP1 no CPT: -17.6%; HT1080 IDH1KD tx: inconclusive; DT40 TDP1 CPT: inconclusive; IL1B secr inh: -72.6*; HT1080NT lethal: inconclusive

How did Cc1ccc(-c2nnc(N3CCCCC3)c3ccccc23)cc1S(=O)(=O)N(C)C do in these assays?
DT40 TDP1 no CPT: inconclusive; HT1080 IDH1KD tx: 2.7%; DT40 TDP1 CPT: 23.1µM*; IL1B secr inh: -57.3*; HT1080NT lethal: 11.4%

What do the screens show for `Cc1ccc(S(=O)(=O)NC(=O)Nc2ccc(OC(F)F)cc2)cc1`?
DT40 TDP1 no CPT: 3.7%; HT1080 IDH1KD tx: 13.5%; DT40 TDP1 CPT: 12.8%; IL1B secr inh: 1.4; HT1080NT lethal: 0.9%

Results for COc1cc(NC(=O)C2=COCCO2)c(OC)cc1Cl ?
DT40 TDP1 no CPT: -18.8%; HT1080 IDH1KD tx: -4.4%; DT40 TDP1 CPT: -9.5%; IL1B secr inh: -4.1; HT1080NT lethal: -0.4%

How did CCCC[n+]1c(C)ccc2ccccc21 do in these assays?
DT40 TDP1 no CPT: 15.8µM*; DT40 TDP1 CPT: inconclusive

What do the screens show for `COc1ccccc1-c1nc2cc(C(=O)NC[C@H]3CCc4ccccc4O3)cc(NC(C)=O)c2n1C`?
DT40 TDP1 no CPT: -19.1%; DT40 TDP1 CPT: -5.9%

Results for O=C([C@@H]1C[C@@H](Sc2nc3ccccc3[nH]2)CN1Cc1ccc(Cl)cc1)N1CCN(c2ccccc2F)CC1 ?
DT40 TDP1 no CPT: 20.6µM*; DT40 TDP1 CPT: inconclusive

How did O=C(NCc1cccnc1)/C(=C\c1ccc(-c2ccc(Cl)c(Cl)c2)o1)S(=O)(=O)c1ccccc1 do in these assays?
DT40 TDP1 no CPT: 4.61µM*; HT1080 IDH1KD tx: inconclusive; DT40 TDP1 CPT: 4.61µM*; IL1B secr inh: -107.2*; HT1080NT lethal: inconclusive

How did COc1ccc(C=C2Cc3ccccc3C2=O)cc1 do in these assays?
DT40 TDP1 no CPT: inconclusive; HT1080 IDH1KD tx: -10.0%; DT40 TDP1 CPT: -11.2%; IL1B secr inh: 18.4; HT1080NT lethal: -1.2%

What do the screens show for `CCOc1ccc(S(=O)(=O)N2CCCC(C(=O)Nc3ccccc3)C2)cc1` (stereo unspecified)?
DT40 TDP1 no CPT: inconclusive; HT1080 IDH1KD tx: 0.5%; DT40 TDP1 CPT: inconclusive; IL1B secr inh: -1.1; HT1080NT lethal: 8.2%

What do the screens show for `COc1ccc2[nH]c(C)c(CCNS(=O)(=O)c3cc(F)ccc3OC)c2c1`?
DT40 TDP1 no CPT: -27.7%; DT40 TDP1 CPT: 3.5%

Results for COc1ccc(C(C)=O)cc1CSCCC#N ?
DT40 TDP1 no CPT: inconclusive; HT1080 IDH1KD tx: -5.2%; DT40 TDP1 CPT: -2.7%; IL1B secr inh: -11.8; HT1080NT lethal: 0.6%

What do the screens show for `Cc1cc2c(cc1C)C(c1ccccc1Br)CC(=O)N2` (stereo unspecified)?
DT40 TDP1 no CPT: inconclusive; HT1080 IDH1KD tx: -8.7%; DT40 TDP1 CPT: inconclusive; IL1B secr inh: 38.5; HT1080NT lethal: -5.3%

How did COc1cc(OC)c2c(-c3ccccc3)cc(=O)oc2c1C(CCN1CCCC(C)C1)c1ccc(N(C)C)cc1 (stereo unspecified) do in these assays?
DT40 TDP1 no CPT: 20.6µM*; HT1080 IDH1KD tx: -17.8%; DT40 TDP1 CPT: inconclusive; IL1B secr inh: -27.3; HT1080NT lethal: -19.7%

How did CCCC(O)(c1ccc(OC)cc1)C(CN1CCOCC1)c1ccccc1 (stereo unspecified) do in these assays?
DT40 TDP1 no CPT: inconclusive; HT1080 IDH1KD tx: -13.0%; DT40 TDP1 CPT: inconclusive; IL1B secr inh: -5.4; HT1080NT lethal: -5.5%

Results for CCc1nonc1NC(=O)c1oc2cc(C)c(Cl)cc2c1C ?
DT40 TDP1 no CPT: 9.2µM*; HT1080 IDH1KD tx: 19.8%; DT40 TDP1 CPT: inconclusive; IL1B secr inh: 17.2; HT1080NT lethal: 11.9%

Results for CN(C)c1ccc(C(=O)N2CCCC2)cc1 ?
DT40 TDP1 no CPT: 1.4%; HT1080 IDH1KD tx: 2.8%; DT40 TDP1 CPT: 1.1%; IL1B secr inh: -13.3; HT1080NT lethal: 11.7%

What do the screens show for `C=C1C(=O)O[C@H]2C[C@H]1[C@@H](OC(C)=O)C/C(C)=C/CC/C(C)=C\CC[C@]2(C)O`?
DT40 TDP1 no CPT: 2.91µM*; HT1080 IDH1KD tx: 16.4µM*; DT40 TDP1 CPT: 2.59µM*; IL1B secr inh: -113.4*; HT1080NT lethal: 13µM*

What do the screens show for `NNc1nc2c(-c3cccc(C(F)(F)F)c3)nnn2c2ccccc12`?
DT40 TDP1 no CPT: -106.4%; HT1080 IDH1KD tx: 20.6µM*; DT40 TDP1 CPT: -119.1%; IL1B secr inh: -12.1; HT1080NT lethal: 20.6µM*

What do the screens show for `CCc1ccc(C(=O)Cn2ccsc2=N)cc1`?
DT40 TDP1 no CPT: -14.6%; HT1080 IDH1KD tx: -3.9%; DT40 TDP1 CPT: -12.9%; IL1B secr inh: 7.8; HT1080NT lethal: -13.4%

What do the screens show for `O=C(NCc1ccccc1)c1onc(CSc2ccccc2)c1C(=O)NCc1ccccc1`?
DT40 TDP1 no CPT: inconclusive; HT1080 IDH1KD tx: 5.5%; DT40 TDP1 CPT: 16.4µM*; IL1B secr inh: -16.0; HT1080NT lethal: 1.8%

Results for CCOC(=O)c1cc(-c2ccc(N3CCOCC3)cc2)nn1-c1ccccc1 ?
DT40 TDP1 no CPT: 11.6µM*; HT1080 IDH1KD tx: -9.8%; DT40 TDP1 CPT: 20.6µM*; IL1B secr inh: 21.9; HT1080NT lethal: -14.6%

What do the screens show for `O=C(COC(=O)C1(c2ccccc2F)CCCC1)NCc1ccc2c(c1)OCO2`?
DT40 TDP1 no CPT: inconclusive; HT1080 IDH1KD tx: -20.1%; DT40 TDP1 CPT: inconclusive; IL1B secr inh: -72.7*; HT1080NT lethal: 0.8%

How did NC(=O)CC(NC(=O)c1ccccc1)c1ccc(N2CCCCCC2)c([N+](=O)[O-])c1 (stereo unspecified) do in these assays?
DT40 TDP1 no CPT: 11.6µM*; HT1080 IDH1KD tx: -0.5%; DT40 TDP1 CPT: inconclusive; IL1B secr inh: 12.5; HT1080NT lethal: -19.6%

What do the screens show for `Cc1cc(C)n(-c2ccc(NC(=O)C3CCCCN3C(=O)c3ccoc3)cc2)n1` (stereo unspecified)?
DT40 TDP1 no CPT: -10.5%; HT1080 IDH1KD tx: 15.1%; DT40 TDP1 CPT: -18.5%; IL1B secr inh: inactive; HT1080NT lethal: -5.9%
